Measurements published in PubChem BioAssay (EPA / NIEHS).
Activity calls are given as the source filed them. Rule for the calls: active = hit-call score of the fitted dose curve at least 0.9, where 1 is the maximum; inactive = score below 0.9.

What was measured:
Settings in all cases: mRNA level, 48 h; actives raise or lower the signal
CYP2C9 (gene 1559) = test: LTEA_HepaRG_CYP2C9: Life Technologies and Expression Analysis (LTEA) Assay for CYP2C9 using HepaRG (AID 2283484)
In short: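 Differentiated human HepaRG cells in serum-free induction medium were exposed 48 h to chemicals in 8-point half-log series from 100 uM (0.5% DMSO), in duplicate. CYP2C9 mRNA was measured by qRT-PCR, normalized to ACTB/GAPDH/POLR2A, with bidirectional fitting versus DMSO.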

CYP2E1 (gene 1571) = test: LTEA_HepaRG_CYP2E1: Life Technologies and Expression Analysis (LTEA) Assay for CYP2E1 using HepaRG (AID 2283485)
In short: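 Human liver line HepaRG, plated 48 h, then serum-free induction medium + chemical x 48 h; 8-pt CRC from 100 uM, half-log, 0.5% DMSO, n=2. Readout: CYP2E1 mRNA qRT-PCR vs ACTB/GAPDH/POLR2A; bidirectional fit vs DMSO.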

CYP4A11 (gene 1579) = test: LTEA_HepaRG_CYP4A11: Life Technologies and Expression Analysis (LTEA) Assay for CYP4A11 using HepaRG (AID 2283486)
In short: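 Human hepatic HepaRG cultures receive duplicate 48 h exposures across a concentration-response series topping at 100 uM. Expression changes in CYP4A11 are measured by qRT-PCR relative to DMSO controls.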

[1] = read-out: DNA damage-inducible transcript 3 (DDIT3), DDIT3 (gene 1649); test: LTEA_HepaRG_DDIT3: Life Technologies and Expression Analysis (LTEA) Assay for DNA damage-inducible transcript 3 (DDIT3) using HepaRG (AID 2283488)
In short: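 HepaRG plated 48 h, switched to serum-free induction medium, dosed 48 h (100 uM top, half-log, 8 pts, 0.5% DMSO, n=2); RNA isolated; DDIT3 by qRT-PCR; bidirectional curve fit vs DMSO.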

[2] = read-out: Pro-epidermal growth factor (Homo sapiens) (UniProt P01133); test: LTEA_HepaRG_EGF: Life Technologies and Expression Analysis (LTEA) Assay for Epidermal growth factor (EGF) using HepaRG (AID 2283489)
In short: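 Concentration-response mRNA assay: HepaRG cells dosed 48 h (max 100 uM, 0.5% DMSO), EGF measured by qRT-PCR and normalized to ACTB/GAPDH/POLR2A.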

[3] = read-out: Early growth response protein 1 (EGR1) transcription factor, EGR1 (gene 1958); test: LTEA_HepaRG_EGR1: Life Technologies and Expression Analysis (LTEA) Assay for Early growth response protein 1 (EGR1) transcription factor using HepaRG (AID 2283490)
In short: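 Differentiated HepaRG cells in serum-free induction medium exposed 48 hours, duplicate, to 8 half-log concentrations up to 100 uM in 0.5% DMSO. EGR1 mRNA measured by TaqMan qRT-PCR, normalized to ACTB, GAPDH, POLR2A; bidirectional fit versus DMSO.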

[4] = read-out: Ezrin (EZR), EZR (gene 7430); test: LTEA_HepaRG_EZR: Life Technologies and Expression Analysis (LTEA) Assay for Ezrin (EZR) using HepaRG (AID 2283491)
In short: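 Read-out is EZR transcript level by qRT-PCR, normalized to three housekeeping genes and fitted bidirectionally against the DMSO control. Human HepaRG cells received test chemicals for 48 h at eight half-log concentrations up to 100 uM in 0.5% DMSO.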

[5] = read-out: Cytochrome P450 3A7 (Homo sapiens) (UniProt P24462); test: LTEA_HepaRG_CYP3A7: Life Technologies and Expression Analysis (LTEA) Assay for CYP3A7 using HepaRG (AID 2283492)
In short: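 qRT-PCR of CYP3A7 in HepaRG lysates after 48 h treatment; concentration-response (8 points, max 100 uM) analysed bidirectionally relative to 0.5% DMSO controls.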

CYP3A5 (gene 1577) = test: LTEA_HepaRG_CYP3A5: Life Technologies and Expression Analysis (LTEA) Assay for CYP3A5 using HepaRG (AID 2283493)
In short: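 HepaRG plated 48 h, switched to serum-free induction medium, chemicals added 48 h (max 100 uM, half-log, 0.5% DMSO). RNA isolated; CYP3A5 by TaqMan qRT-PCR. Gain/loss vs DMSO.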

[6] = read-out: Fatty Acid-Binding Protein 1 (FABP1), FABP1 (gene 2168); test: LTEA_HepaRG_FABP1: Life Technologies and Expression Analysis (LTEA) Assay for Fatty Acid-Binding Protein 1 (FABP1) using HepaRG (AID 2283494)
In short: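 Differentiated human HepaRG cells exposed 48 h in serum-free induction medium to eight half-log concentrations up to 100 uM (0.5% DMSO), duplicate. FABP1 mRNA by qRT-PCR, normalised to ACTB, GAPDH, POLR2A; bidirectional fitting against DMSO.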

[7] = read-out: Cytochrome P450 4A22 (Homo sapiens) (UniProt Q5TCH4); test: LTEA_HepaRG_CYP4A22: Life Technologies and Expression Analysis (LTEA) Assay for Cytochrome P450 4A22 (CYP4A22) using HepaRG (AID 2283495)
In short: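 Concentration-response (8 points, max 100 uM, 0.5% DMSO) in human HepaRG liver cells after 48 h exposure. CYP4A22 mRNA by TaqMan qRT-PCR with housekeeping-gene normalization.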

[8] = read-out: Glutathione S-Transferase (GSTA2), GSTA2 (gene 2939); test: LTEA_HepaRG_GSTA2: Life Technologies and Expression Analysis (LTEA) Assay for Glutathione S-Transferase (GSTA2) using HepaRG (AID 2283497)
In short: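 Differentiated human HepaRG cells were exposed in duplicate for 48 h in serum-free induction medium, 8 points from 100 uM top in half-log steps, 0.5% DMSO. GSTA2 mRNA was measured by TaqMan qRT-PCR, normalized to ACTB, GAPDH and POLR2A; bidirectional fit versus DMSO.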

[9] = read-out: Glutamate-cysteine ligase catalytic (GCLC), GCLC (gene 2729); test: LTEA_HepaRG_GCLC: Life Technologies and Expression Analysis (LTEA) Assay for Glutamate-cysteine ligase catalytic (GCLC) using HepaRG (AID 2283498)
In short: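 Differentiated HepaRG cells exposed 48 h in serum-free induction medium, eight-point half-log series topping at 100 uM in 0.5% DMSO, duplicates. GCLC mRNA by qRT-PCR normalized to ACTB, GAPDH and POLR2A, fitted bidirectionally versus DMSO.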

[10] = read-out: growth arrest and DNA damage 45 (GADD45G), GADD45G (gene 10912); test: LTEA_HepaRG_GADD45G: Life Technologies and Expression Analysis (LTEA) Assay for growth arrest and DNA damage 45 (GADD45G) using HepaRG (AID 2283499)
In short: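 Concentration-response in HepaRG: 48 h dosing, 0.5% DMSO, highest level 100 uM. GADD45G expression by qRT-PCR, normalised to endogenous controls; bidirectional fit to DMSO.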

[11] = read-out: Glutamate-cysteine ligase regulatory (GCLM), GCLM (gene 2730); test: LTEA_HepaRG_GCLM: Life Technologies and Expression Analysis (LTEA) Assay for Glutamate-cysteine ligase regulatory (GCLM) using HepaRG (AID 2283500)
In short: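 Cells were plated, cultured 48 h, switched to serum-free induction medium, then dosed in duplicate for 48 h at eight half-log concentrations up to 100 uM. RNA was then profiled by qRT-PCR; gain or loss versus DMSO was fitted.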

[12] = read-out: Glutathione S-transferase M3 (GSTM3), GSTM3 (gene 2947); test: LTEA_HepaRG_GSTM3: Life Technologies and Expression Analysis (LTEA) Assay for Glutathione S-transferase M3 (GSTM3) using HepaRG (AID 2283501)
In short: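 Expression of GSTM3 is determined by qRT-PCR in human liver HepaRG cells treated 48 h with an 8-point half-log range from 100 uM in 0.5% DMSO.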

[13] = read-out: Heat shock 70 kDa protein 1 (HSPA1A), gene 3303; test: LTEA_HepaRG_HSPA1A: Life Technologies and Expression Analysis (LTEA) Assay for Heat shock 70 kDa protein 1 (HSPA1A) using HepaRG (AID 2283502)
In short: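 Readout is HSPA1A transcript level by microfluidic qRT-PCR, normalized to three housekeeping genes and analysed for gain or loss of signal relative to 0.5% DMSO. Human HepaRG cultures received test chemicals for 48 h at up to 100 uM.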

[14] = read-out: Hypoxia-inducible factor 1-alpha (Homo sapiens) (UniProt Q16665); test: LTEA_HepaRG_HIF1A: Life Technologies and Expression Analysis (LTEA) Assay for Hypoxia-inducible factor 1 (HIF1A) Trancription factor using HepaRG (AID 2283503)
In short: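 Differentiated HepaRG cells in serum-free induction medium exposed 48 h, in duplicate, to 8-point half-log series from 100 uM in 0.5% DMSO. HIF1A mRNA measured by TaqMan qRT-PCR, normalized to ACTB/GAPDH/POLR2A, fitted bidirectionally versus DMSO.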

[15] = read-out: Cytochrome P450 3A4 (Homo sapiens) (UniProt P08684); test: LTEA_HepaRG_CYP3A4: Life Technologies and Expression Analysis (LTEA) Assay for CYP3A4 using HepaRG (AID 2283487)
In short: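 HepaRG, 48 h exposure, 8-pt CRC from 100 uM (half-log), 0.5% DMSO, duplicates; serum-free induction medium. Readout: CYP3A4 mRNA, qRT-PCR, ACTB/GAPDH/POLR2A normalization. Bidirectional fit vs DMSO.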

[16] = read-out: Cytochrome P450 7A1 (Homo sapiens) (UniProt P22680); test: LTEA_HepaRG_CYP7A1: Life Technologies and Expression Analysis (LTEA) Assay for Cytochrome P450 7A1 (CYP7A1) using HepaRG (AID 2283496)
In short: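 HepaRG cells plated 48 h, then switched to serum-free induction medium and exposed in duplicate for 48 h to 8-point half-log series from 100 uM in 0.5% DMSO. CYP7A1 mRNA by qRT-PCR (TaqMan), normalized to ACTB/GAPDH/POLR2A; bidirectional fit versus DMSO.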

Measured: AC50

Chain of Hypoxia-inducible factor 1-alpha (Homo sapiens) (Q16665 whole entry, looked up): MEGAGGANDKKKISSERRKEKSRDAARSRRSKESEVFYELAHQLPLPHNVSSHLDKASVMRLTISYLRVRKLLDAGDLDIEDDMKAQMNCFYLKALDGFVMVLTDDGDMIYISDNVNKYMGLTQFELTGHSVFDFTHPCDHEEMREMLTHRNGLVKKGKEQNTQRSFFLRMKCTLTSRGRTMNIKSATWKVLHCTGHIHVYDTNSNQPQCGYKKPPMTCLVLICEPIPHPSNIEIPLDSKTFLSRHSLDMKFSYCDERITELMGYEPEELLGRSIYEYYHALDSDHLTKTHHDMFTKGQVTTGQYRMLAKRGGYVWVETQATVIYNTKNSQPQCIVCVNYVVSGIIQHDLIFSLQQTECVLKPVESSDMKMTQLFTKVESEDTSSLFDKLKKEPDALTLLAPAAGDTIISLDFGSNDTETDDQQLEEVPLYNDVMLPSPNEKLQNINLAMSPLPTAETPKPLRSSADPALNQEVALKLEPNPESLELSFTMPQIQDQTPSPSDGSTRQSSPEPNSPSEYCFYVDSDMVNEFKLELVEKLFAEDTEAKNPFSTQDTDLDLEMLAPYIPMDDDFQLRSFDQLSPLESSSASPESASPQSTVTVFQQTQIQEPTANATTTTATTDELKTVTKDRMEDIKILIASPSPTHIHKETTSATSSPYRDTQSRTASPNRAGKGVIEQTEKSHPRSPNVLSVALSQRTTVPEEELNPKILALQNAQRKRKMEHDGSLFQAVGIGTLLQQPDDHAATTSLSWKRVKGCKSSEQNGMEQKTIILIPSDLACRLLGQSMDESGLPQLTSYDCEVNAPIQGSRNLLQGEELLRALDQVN
Chain of Cytochrome P450 3A7 (Homo sapiens) (P24462 whole entry, looked up): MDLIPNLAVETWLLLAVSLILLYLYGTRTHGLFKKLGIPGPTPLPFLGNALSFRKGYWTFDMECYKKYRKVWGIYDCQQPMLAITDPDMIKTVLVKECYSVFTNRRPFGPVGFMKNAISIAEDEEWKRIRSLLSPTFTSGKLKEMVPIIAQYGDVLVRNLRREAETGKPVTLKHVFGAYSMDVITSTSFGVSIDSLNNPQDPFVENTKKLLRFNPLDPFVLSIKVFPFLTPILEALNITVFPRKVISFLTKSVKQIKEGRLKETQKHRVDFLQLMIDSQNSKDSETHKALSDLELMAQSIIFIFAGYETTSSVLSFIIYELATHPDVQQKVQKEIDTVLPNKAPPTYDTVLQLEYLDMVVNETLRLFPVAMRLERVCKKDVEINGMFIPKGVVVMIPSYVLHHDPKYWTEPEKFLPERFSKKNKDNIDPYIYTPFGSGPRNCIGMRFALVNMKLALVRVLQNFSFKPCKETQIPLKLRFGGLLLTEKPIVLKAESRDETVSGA
Chain of Cytochrome P450 3A4 (Homo sapiens) (P08684 whole entry, looked up): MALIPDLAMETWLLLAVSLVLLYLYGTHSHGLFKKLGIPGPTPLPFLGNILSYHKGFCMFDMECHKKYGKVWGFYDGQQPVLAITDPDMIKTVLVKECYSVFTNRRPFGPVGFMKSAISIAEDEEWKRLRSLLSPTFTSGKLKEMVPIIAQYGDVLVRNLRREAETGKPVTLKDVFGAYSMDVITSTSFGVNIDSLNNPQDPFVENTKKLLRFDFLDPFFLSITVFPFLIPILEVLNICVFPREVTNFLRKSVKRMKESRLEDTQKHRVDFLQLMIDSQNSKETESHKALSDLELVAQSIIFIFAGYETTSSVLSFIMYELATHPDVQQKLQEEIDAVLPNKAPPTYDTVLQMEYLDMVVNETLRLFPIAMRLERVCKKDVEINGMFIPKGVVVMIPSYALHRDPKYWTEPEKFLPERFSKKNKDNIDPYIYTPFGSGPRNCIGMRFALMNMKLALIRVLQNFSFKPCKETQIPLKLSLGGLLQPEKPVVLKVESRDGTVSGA

Cc1occc1C(=O)Nc1ccc(C(=O)N2CCC(F)(F)/C(=C\C(=O)N3CCC(N4CCCCC4)CC3)c3ccccc32)cc1
active: CYP2C9 (gene 1559) 44.2 µM | CYP2E1 (gene 1571) 31.2 µM | CYP4A11 (gene 1579) 49 µM | [1] 42.3 µM | [7] 57.5 µM | [8] 52 µM | [12] 31.2 µM
not listed: [15] | [16]
inactive: all other assays above

CN(C)C(=O)C1(N2CCCCC2)CCN(CC[C@@]2(c3ccc(Cl)c(Cl)c3)CN(C(=O)c3ccccc3)CCO2)CC1
active: CYP2C9 (gene 1559) 21.9 µM | CYP2E1 (gene 1571) 8.56 µM | CYP4A11 (gene 1579) 14.9 µM | [1] 17.5 µM | [2] 25.3 µM | [3] 53.1 µM | [4] 60.6 µM | [5] 24.7 µM | [6] 17 µM | [8] 22 µM | [9] 88.3 µM | [10] 37.8 µM | [11] 88.3 µM | [12] 27.3 µM | [13] 15.2 µM | [14] 33.1 µM
inactive: CYP3A5 (gene 1577) | [7]

Oc1ccc2ccccc2c1
not listed: [3]
inactive: all other assays above

CCOC(=O)O[C@H](C)OC(=O)c1ccc2c(c1)cc(C(=O)NC1CCN(C(C)C)CC1)n2Cc1cc(-c2ccc(Cl)s2)on1
active: CYP4A11 (gene 1579) 47.2 µM
not listed: [3] | [16]
inactive: all other assays above

Cc1ccc(C(C)C)cc1
inactive: all assays above

COc1cc(C(=O)NC2CCN(C)CC2)ccc1Nc1ncc2c(n1)N(C1CCCC1)CC(F)(F)C(=O)N2C
inactive: [15] | [2] | CYP3A5 (gene 1577) | [11] | [14]
active: CYP2C9 (gene 1559) 3.9 µM | CYP2E1 (gene 1571) 22.9 µM | CYP4A11 (gene 1579) 3.34 µM | [1] 83 µM | [4] 28.7 µM | [6] 6.44 µM | [7] 3.23 µM | [8] 12 µM | [9] 21.3 µM | [10] 85.6 µM | [12] 3.73 µM | [13] 31.7 µM
